# Laboratory results from PubChem BioAssay (NCATS).
# Inconclusive results are not listed. Values without a mark were called inactive. Calls of active or inactive are those of the source. Calls follow the shape of the dose curve; as a rule, active = well fitted inhibition curve with a large enough effect; inconclusive = small, poorly fitted or top-dose-only effect; inactive = no such curve, though single readings can be large or run the other way. Starred links: 1 amine or outer side, 2 acyl side, 3 side chain; linkers in the order of their positions; H or OH if unused. Positions of bridges follow the written chain, without caps; N, C: chain ends. Non-standard residues stand in square brackets, D forms with d. Residues, ends and D or L forms follow the SMILES beside them. ξ: configuration not given here. *: point of attachment. X3 = C[C@@H](Oc1ccc([C@H](N[*:1])C(=O)[*:2])cc1)[C@]1(/C=C\C(=O)[*:3])CO1; d(aIle) = CC[C@H](C)[C@@H](N)C(=O)O; X2 = CC(C)[C@@H](O)C(C)C(=O)*; ξNMeF = CNC(Cc1ccccc1)C(=O)O; ξT = CC(O)C(N)C(=O)O; ξS = NC(CO)C(=O)O
# Molecular target: Nuclear receptor subfamily 1 group I member 3 (Homo sapiens) (UniProt Q14994)
# Assay: qHTS for Constitutive Androstane Receptor (CAR) Antagonist screened against the NCATS CANVASS Library (AID 1347372);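 as to activity change, negative = inhibition: cells stimulated with 50 nM CITCO agonist so inhibition reflects antagonism; luciferase from CYP2B6 promoter reporter driven by hCAR in HepG2 cells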
# Conditions: HepG2-hCAR-CYP2B6 luciferase, CITCO-stimulated antagonist mode; series mostly up to 46.1 µM; activity change, negative = inhibition: at the top concentration
# Source text: Natural products and their derivatives continue to be wellsprings of nascent therapeutic potential. However, many laboratories have limited resources for biological evaluation, leaving their previously isolated or synthesized compounds largely or completely untested. To address this issue, the Canvass library of natural products was assembled (https://tripod.nih.gov/canvass), in collaboration with academic and industry researchers, for quantitative high-throughput screening (qHTS) across a diverse set of cell-based and biochemical assays. The pure (>85% purity by liquid chromatography/mass spectrometry [LC/MS]) Canvass library of 346 natural products were submitted by 45 academic laboratories and companies around the world. We collected pure natural products to circumvent deconvolution and structure elucidation due to time and resource limitations. The library was formatted into 1536-well plates and evaluated in 50 qHTS (in an 11-pnt concentration series) bioassays with broad scope of disease-relevant mechanisms. The resulting data set from 50 different assays was then systematically analyzed to identify overall trends and specific natural products with interesting biological activities. Reported herein are the results of each individual qHTS and their corresponding assay protocol. The constitutive androstane receptor (CAR) is a nuclear receptor which regulates multiple drug metabolizing enzymes (DMEs) and transporters. Activating CAR will generally increase the transcription and subsequent translation of CYP2B6 and CYP3A4. These two DMEs represent about 50% of the drug metabolizing potential in the body. […] Recently, there have also been studies performed indicating CARs role in energy metabolism and cancer therapy. Therefore, inducing or inhibiting CAR's activity could have a potential effect on diabetes and/or cancer. National Center for Advancing Translational Sciences (NCATS), Rockville, MD National Institute of Health (NIH), Bethesda, Maryland
# Material: A double-stable (hCAR and CYP2B6-2.2kb) transfected cell line, derived from human hepatoma (HepG2) cells, was utilized for the duration of the quantitative high-throughput screens. The HepG2-CYP2B6-hCAR cells suspended in DMEM culture medium supplemented with 10% FBS, 5 ug/mL blasticidin, 0.5 mg/mL geneticin, 100 U/mL penicillin and 100 ug/mL streptomycin. CAR Antagonist assay protocol: 1. In a 1536 well, tissue culture treated white solid bottom plates (Greiner Bio-One North America), 4 uL of engineered HepG2-hCAR-CYP2B6 cell solution (final concentration 2500 cells / well) was dispensed using the Multidrop Combi dispenser (Thermo Fisher Scientific). 2. The assay plates were incubated for 4hr at 37C, 5% CO2 to allow the cells to acclimate and attach. 3. Compounds were pin transferred (~23 nL volume) to the assay plates via Wako Pin-tool (Wako Automation, Richmond VA) equipped with a 1536 pin head. The compounds were transferred to columns 5-48 resulting in a final concentration ranging from 0.6nM to 92uM. 4. One uL of CITCO, was added using a Flying Reagent Dispenser to generate a final concentration of 50 nM CITCO inside each well. 5. The assay plates were incubated at 37C, 5% CO2 for 24hr. 6. To measure cell viability, 1 uL of CellTiter-Fluor (Promega) reagent was then added to the assay plates (column 1-48, rows 1-32). The assay plates were incubated for 1hr at 37C, 5% CO2. 7. A first readout of fluorescence signal was acquired via the ViewLux (PerkinElmer) plate reader using a FITC dichroic mirror, excitation 405/10 nm filter, and emission 540/25 nm filter; and using 65 light energy, 1 second exposure, and 2x binning settings. 8. To measure CAR activation, 4 uL of ONE-Glo reagent (Promega) was added to the assay plates (column 1-48, rows 1-32). The assay plates were further incubated at room temperature for 30 min. 9. A second readout of luminescence signal was acquired via the ViewLux plate reader using a clear emission filter, 10 second exposure, 2x binning settings. […]
# % is scaled to controls: 0 for no effect and ±100 for the full control effect; potency is read from the fitted curve at half-maximal effect.
# Chain of Nuclear receptor subfamily 1 group I member 3 (Homo sapiens) (Q14994 whole entry, looked up): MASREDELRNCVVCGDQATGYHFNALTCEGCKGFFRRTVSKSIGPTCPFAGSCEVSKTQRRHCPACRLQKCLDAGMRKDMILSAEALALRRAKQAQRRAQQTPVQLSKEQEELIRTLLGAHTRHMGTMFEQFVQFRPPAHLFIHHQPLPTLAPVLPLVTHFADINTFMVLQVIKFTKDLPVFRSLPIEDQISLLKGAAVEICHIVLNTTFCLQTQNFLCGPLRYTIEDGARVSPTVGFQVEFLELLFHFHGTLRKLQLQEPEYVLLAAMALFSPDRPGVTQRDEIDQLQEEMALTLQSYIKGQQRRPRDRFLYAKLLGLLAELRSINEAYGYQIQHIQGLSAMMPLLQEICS
SMILES,"activity change, negative = inhibition",Potency
CCCC[C@@H]1CC[C@H]2CCCC(CCCO)N12 (some centres undefined),-5.7%,–
CO[C@H]1[C@H](O[C@H]2CC[C@]3(C=O)[C@H]4CC[C@]5(C)[C@@H](C6=CC(=O)OC6)CC[C@]5(O)[C@@H]4CC[C@]3(O)C2)O[C@H](C)[C@H](O)[C@@H]1OC,–,0.295 µM (active)
C[C@]12CC(O)C3[C@@H](CC[C@@H]4C[C@@H](O)CC[C@]34CO)[C@@]1(O)CC[C@@H]2C1=CC(=O)OC1 (some centres undefined),–,4.17 µM (active)
O[C@H]1C=C[C@@]23CCN(Cc4cc5c(cc42)OCO5)[C@@H]3C1,11.3%,–
C[C@]12CC(O)C3[C@@H](CCC4C[C@@H](O)CC[C@@]43CO)[C@@]1(O)CC[C@@H]2C1=CC(=O)OC1 (some centres undefined),–,10.5 µM (active)
C=C[C@H]1CN2CCc3c([nH]c4cccc(OC)c34)[C@@H]2C[C@@H]1/C(=C\OC)C(=O)OC,55.2%,–
C/C=C/[C@@H]1[C@H]2C[C@@H](C)CC[C@@H]2C(C)=C[C@H]1C(=O)c1c(O)c(-c2ccc(O)cc2)c[nH]c1=O,7.34%,–
COC1C(O)C(C)OC(OC2C(Oc3cccc4c(O)c5c(=O)oc6ccc(C)c7c(=O)oc(c34)c5c67)OC(C)C(O)C2O)C1O (centres undefined),–,11.7 µM (active)
CC[C@H]1CN2CCc3c([nH]c4cccc(OC)c34)[C@@H]2C[C@@H]1/C(=C\OC)C(=O)OC,67.3%,–
CC(C)CC1C(=O)O[C@H](C(C)C)C(=O)N(C)C(CC(C)C)C(=O)O[C@@H](C(C)C)C(=O)N(C)C(CC(C)C)C(=O)O[C@H](C(C)C)C(=O)N(C)C(CC(C)C)C(=O)O[C@@H](C(C)C)C(=O)N1C (some centres undefined),–,20.9 µM (active)
C=CC(C)(C)[C@@]12C[C@H]3C(=O)N/C(=C\c4cnc[nH]4)C(=O)N3[C@@H]1Nc1ccccc12,-51.9%,–
CC[C@@H]1CN2CCc3c([nH]c4cccc(OC)c34)[C@@H]2C[C@@H]1/C(=C\OC)C(=O)OC,80.6%,–
CCCCC1CC[C@H]2CCCC(CCC)N12 (some centres undefined),0.905%,–
C[N+](C)(C)CCc1c[nH]c2ccccc12,-1.76%,–
CO[C@H]([C@@H](C)[C@H]1O[C@]1(C)C[C@H](C)/C=C/C=C(\C)[C@H]1O[C@@H](CC(=O)O)CC[C@@H]1C)[C@@H](C)O,128%,–
CC[C@H](C)[C@H]1NC(=O)[C@@H](NC(=O)C(C)[C@H](O)C(C)C)[C@@H](C)OC(=O)C2COC(=O)CNC(=O)/C=C\[C@]3(CO3)[C@@H](C)Oc3ccc(cc3)[C@H](NC1=O)C(=O)N(C)C(Cc1ccccc1)C(=O)NC(C(C)O)C(=O)N2 (some centres undefined) (X2-T[d(aIle)][X3][ξNMeF][ξT][ξS]; ester 1-C; linker 3-6 via G),-6.83% [at 27.5 µM],–
CO[C@H]1C[C@H](O[C@H]2[C@@H](O)C[C@H](O[C@H]3CC[C@]4(C=O)[C@H]5CC[C@]6(C)C(C7=CC(=O)OC7)CC[C@]6(O)[C@@H]5CC[C@]4(O)C3)O[C@@H]2C)O[C@H](C)[C@H]1O[C@H]1C[C@@H](OC)[C@@H](O[C@@H]2O[C@H](CO)[C@@H](O)[C@H](O)[C@H]2O)[C@@H](C)O1 (some centres undefined),–,0.417 µM (active)
CO[C@@]12c3c(C)cc(O)c4c(=O)occ(c34)C(=O)[C@@H]1[C@]13COC(=O)c4c(O)cc(C)c(c41)C(=O)[C@H]2[C@@H]3OC(C)=O,5.36%,–
C[C@]12CCC3[C@@H](CC[C@@H]4C[C@@H](O)CC[C@]34CO)[C@@]1(O)CC[C@@H]2C1=CC(=O)OC1 (some centres undefined),–,4.17 µM (active)
C/C=C(\C)C(=O)O[C@@H]1[C@@H](O)[C@@H]2O[C@H]3[C@H](O[C@@H](CCCCC)CCCCCCC(=O)CCC(=O)OC[C@@H](O2)[C@H]1OC(=O)/C=C/c1ccccc1)O[C@H](C)[C@H](OC(C)=O)[C@@H]3O,–,0.0524 µM (active)
C/C=C1/CN2CC[C@@]34c5ccccc5N(C)[C@@H]3[C@@H]2C[C@@H]1[C@H]4C(=O)OC,31.3%,–
CCCC[C@@H](C)/C=C1/CN2CCC[C@H]2[C@@](C)(O)[C@@H]1O,13%,–
CO[C@@H](/C=C/CC/C=C/C(=O)O)[C@@H](O)[C@H](C)/C=C(\C)[C@H](O)[C@H](C)C(=O)CCCC1CC(=O)NC(=O)C1,2.04%,–
C1=C2CCCN[C@H]2C2CC1[C@H]1CCCCN1C2 (some centres undefined),-0.93%,–
c1ccc2nc3c(cc2c1)[nH]c1ccccc13,218%,–
CC[C@]12C=CCN3CC[C@]4(C(=C(C(=O)OC)C1)Nc1ccccc14)[C@@H]32,-7.44%,–
C/C(=C\[C@H](C)C(=O)C[C@H](O)CC1CC(=O)NC(=O)C1)[C@@H]1OC(=O)/C=C/CC/C=C/C=C/[C@@H]1C,–,0.741 µM (active)
C=CC(C)(C)[C@@]12C[C@H]3C(=O)N/C(=C/c4cnc[nH]4)C(=O)N3[C@@H]1Nc1ccccc12,–,20.9 µM (active)
COC1=C(C2=C(OC)C(=O)c3cc4c(c(O)c3C2=O)C(=O)O[C@H](C)C4)C(=O)c2c(cc3c(c2O)C(=O)O[C@H](C)C3)C1=O,1.1% [at 15.4 µM],–
